Out of some 320,000 compounds screened, about 1,300 (0.41%) were called active. About 3% were inconclusive and are not listed. The rule behind the calls is not given here. These entries were drawn from the full list. Measured potencies and affinities stand elsewhere.

A short description of the experiment: growth inhibition of non-replicating M. tuberculosis (AID 488890).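 Note: plate controls were DMSO cells for no effect and high antibiotic wells for full effect.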 The following applies: Mycobacterium tuberculosis non-replicating, at 25 µM, stronger effect = higher value.
For `O=C1N(Cc2cccnc2)C[C@@H]2C[C@@H](c3cccc(OCc4ccccc4)c3)N3CCC[C@@]123`, the inhibition (commonly the change of the read-out against control, counted positive when it falls) is 13.3%.
As to `O=C(C1CCCN(C2CC(=O)N(c3ccc(Cl)cc3)C2=O)C1)N1CCCC1` (stereo unspecified), the inhibition is 62.9%.
Next, `COc1cc(/C=N/NC(=O)c2cc(C)oc2C)cc(OC)c1OC`: 5.12%.
For `Cc1cc(C(=O)OC(C)C(=O)N2CCc3ccccc32)ccc1[N+](=O)[O-]` (stereo unspecified) the value was -2.01%; for `C=CCc1ccc(OCCCCOc2ccc(C(=O)O)cc2)c(OC)c1`, 65.2%; for `CCOc1ccc(C(=O)OCC(=O)N(Cc2ccccc2)Cc2ccccc2)cc1OC`, 6.46%.
For `CCN(C(=O)COn1nnc2ccc(S(=O)(=O)N(C)C)cc21)C1CCS(=O)(=O)C1` (stereo unspecified) the value was -12%; for `Cc1ccccc1OC1CCN(C(=O)C2CCC(=O)N(C3CCCC3)C2)CC1` (stereo unspecified), -4.05%; for `COc1ccnc2c1c(=O)n(Cc1ccc(Cl)cc1Cl)c(=O)n2C`, 7.37%.
Regarding `COc1ccc(OC)c(S(=O)(=O)NCC(=O)O)c1`, the inhibition was -1.93%.
For the compound `C[C@H](CO)N1C[C@H](C)[C@@H](CN(C)S(C)(=O)=O)Oc2ccc(NC(=O)C3CCCCC3)cc2C1=O`, the inhibition is -13.1%.
For `O=c1cc(-c2ccccc2)oc2cc(O)cc(O)c12` the value was 9.39%; for `O=c1cc(-c2ccc(O)cc2)oc2cc(O)cc(O)c12`, 20.1%.
For `CCOC(=O)c1ccc(NC(C)=O)c([N+](=O)[O-])c1`, the inhibition was -2.26%.
For `CCOC(=O)c1ccc([N+](=O)[O-])cc1NC(C)=O`, the inhibition is -5.06%.
For `Cc1cc(S(=O)(=O)NCCCn2ccnc2)c(C)cc1Cl` the value was 21.8%; for `Cc1ccc(NC(=O)C2C3C=CC4(O3)C2C(=O)N(CCN2CCOCC2)C4C(=O)NC2CCCCC2)cc1C` (stereo unspecified), 4.86%.
Regarding `COc1ccc(Cl)cc1S(=O)(=O)NC(C)C(=O)NCc1cccnc1` (stereo unspecified), the inhibition came out at 0.53%.
As for `COc1ccc2c(c1O)C(=O)c1ccccc1C2=O`, the inhibition was -8.36%.
`CNc1c(C(=O)O)ccc2c1C(=O)c1ccccc1C2=O`: the inhibition was -14.2%.
Turning to `CCc1ccccc1NS(=O)(=O)c1cc(C)ccc1OC`, the inhibition was 16.3%.
For the compound `CCOc1ccc2nc(NCCCO)[nH]c2c1`, the inhibition was 2.84%.
`O=C(O)c1cccc(S(=O)(=O)Nc2cc(Cl)ccc2Cl)c1`: the inhibition worked out at 13.1%.
`COc1ccc(NC(=O)C2CCN(S(=O)(=O)c3ccc(Br)s3)CC2)cc1OC`: the inhibition is -2.33%.
`Cc1ccc(C2C(C#N)=C(N)Oc3n[nH]c(C)c32)cc1` (stereo unspecified): the inhibition was -4.34%.
For `CCCc1[nH]nc2c1C(c1cccc(OC(=O)c3ccco3)c1)C(C#N)=C(N)O2` (stereo unspecified) the value was 17.8%; for `Cc1[nH]nc2c1C(c1ccc(Cl)cc1)C(C#N)=C(N)O2` (stereo unspecified), -2.67%; for `Cc1[nH]nc2c1C(c1ccc(-c3ccccc3C#N)o1)C(C#N)=C(N)O2` (stereo unspecified), 49.7%.
For the compound `COc1ccc(Br)cc1CNc1ccc(N2CCOCC2)cc1`, the inhibition was found to be 24%.
For `CCCCN(C(=O)C1CC(=O)N(c2ccc3c(c2)OCCO3)C1)c1c(N)n(CCCC)c(=O)[nH]c1=O` (stereo unspecified) the value was 0.16%; for `Cc1ccccc1NC(=O)c1nn(C)c2c1CS(=O)(=O)c1ccccc1-2`, -16.9%; for `O=C(O)C1CC(O)CN1S(=O)(=O)c1ccc2ccccc2c1` (stereo unspecified), 8.45%.
Take `O=C(Oc1cccnc1)c1ccc(Cl)cc1`: the inhibition was found to be 8.07%.
In the case of `O=C(Oc1cccnc1)c1cccc(Cl)c1`, the inhibition was 51.8%.
Next, `CCOC(=O)c1ccc2[nH]c3c(c2c1)CCCC3C(=O)OCC` (stereo unspecified): 64.3%; `CCOC(=O)C1CCCc2c1[nH]c1c(C(=O)O)cccc21` (stereo unspecified): 67.3%.
As for `CCOC(=O)c1c(C)nc2ccc(C)cn12`, the inhibition amounted to 37%.
For the compound `CCOC(=O)c1c(C)nc2ccccn12`, the inhibition worked out at 6.28%.
Consider `CC1Cc2cc(/C=C3/SC(=S)N(C)C3=O)ccc2O1` (stereo unspecified), for which the inhibition came out at 5.53%.
In the case of `CC1Cc2cc(/C=C3/SC(N4CCC(C(N)=O)CC4)=NC3=O)ccc2O1` (stereo unspecified), the inhibition is 21.7%.
As to `COC(=O)c1ccc(C23CC4(C2)[C@H](CN(C)[C@@H]4c2ccccc2)C3c2ccccc2)cc1` (stereo partly specified), the inhibition is -17.5%.
Take `Cc1ccc(N2CC(=O)Nc3c(sc4nc(C)cc(C)c34)C2=O)cc1`: the inhibition was found to be 7.84%.
Consider `O=C(CNC(=O)c1ccc(Cl)cc1)Nc1ccc(S(=O)(=O)Nc2ncccn2)cc1`, for which the inhibition was found to be 19.6%.
For `Cc1ccnc(NC(=O)CN(C)S(=O)(=O)c2cccc3nsnc23)c1` the value was 4.38%.
For `O=C1C=CC(=O)N1Cc1ccccc1` the value was 33.7%.
For `Cc1nc2ccccc2c(=O)n1N(c1ccccc1)c1ccccc1` the value was 40%; for `O=C(Nc1cccc(F)c1)C1CCCN1C(=O)OCc1ccccc1` (stereo unspecified), -8.2%; for `COc1ccc(-c2cc(C(=O)NC(C)C)no2)cc1`, 2.59%.
For `COc1ccc(-c2cc(C(=O)O)no2)cc1`, the inhibition came out at 9.82%.
Next, `CC(C)(C)S(=O)(=O)c1ccc2nc3c(n2c1)CCCC3`: 12.6%; `Brc1ccc2nc3c(n2c1)CCCC3`: 40.8%.
For the compound `CN(c1ccccc1C(=O)O)S(C)(=O)=O`, the inhibition was -5.19%.
For `CC1(c2ccccc2Cl)NC(=O)N(CC(=O)N2CCN(S(=O)(=O)c3ccccc3)CC2)C1=O` (stereo unspecified), the inhibition is -5.46%.
Next, `O=C(CNC(=O)c1ccco1)N/N=C/c1ccccc1[N+](=O)[O-]`: -2.46%; `O=C(Nc1nc2ccccc2s1)c1ccc([N+](=O)[O-])o1`: 64.8%.
Next, `O=C(Nc1ccc(N2CCN(C(=O)c3cccs3)CC2)cc1)c1ccc(Br)o1`: 67.5%; `O=C(Nc1ccc(N2CCN(C(=O)c3cccs3)CC2)cc1)c1ccco1`: -3.51%.
Next, `CC(C)C(=O)N1CCN(c2ccc(NC(=O)c3ccc(Br)o3)cc2)CC1`: 8.34%; `O=C(Nc1nc(-c2cccs2)cs1)c1ccco1`: 25.2%; `Cc1ccccc1C(=O)N1CCN(c2ccc(NC(=O)c3ccc([N+](=O)[O-])o3)cc2)CC1`: 78.2%.
Take `CC(=O)Nc1nc(-c2cccs2)cs1`: the inhibition came to 18.4%.
On to `O=C(Nc1nc2c(F)cccc2s1)c1ccc([N+](=O)[O-])o1`, for which the inhibition worked out at 65.5%.
With `COc1ccccc1CN(C)C(=O)COC(=O)c1ccc(Cl)nc1`, the inhibition stood at 73.1%.
For `COCCn1nnnc1CN1CCN(C(=O)c2ccco2)CC1` the value was -9.84%; for `CC(NC(=O)c1cccs1)C(S)c1ccccc1` (stereo unspecified), 13.2%; for `CN(CC(=O)Nc1ccccc1Br)C(=O)CCc1ccccc1`, 6.37%.
For `COC(=O)c1ccc(N2C(=O)CC(N(C)CCc3ccc(OC)c(OC)c3)C2=O)cc1` (stereo unspecified) the value was -11.7%; for `O=C(Nc1ncnc2c1CCC2)C12CC3CC(CC(C3)C1)C2`, -0.8%; for `CC(C)(C)c1ccc(NNC(=O)C2CCC2)cc1`, 23.3%.
For `COc1cc(NC(=O)c2ccc([N+](=O)[O-])o2)ccc1NC(=O)c1cccs1` the value was 44%; for `O=C(Nc1cccc(NC(=O)c2cccs2)c1)c1ccc(Br)o1`, 40.6%.

The record behind these values is PubChem BioAssay AID488890 (Southern Research Specialized Biocontainment Screening …, 2010).
